Several values for one entry are separate records, joined by “and”; a condition that tells them apart may be missing. Equal entries are not always repeated. In all, about 5,500 compounds went through this assay and about 2,000 (36%) were called active. About 18% were inconclusive and are not listed. The list shows a part of the results. Values without a mark were called inactive. No stated cut-off is given here; in the data, active means normalized growth mostly below about 0.91 (no sharp cut-off); inconclusive means no clear call, values can overlap the other calls; inactive means mostly above about 0.92.
Assay: chemical genetic growth profiling, strain panel (AID 1159580);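 further: tested at 20 µM; growth read once vehicle control cultures reached saturation at 30 °C; 1 = growth at the plate median or of vehicle wells; lower values mean less growth of the strain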
Conditions: S. cerevisiae deletion strains, growth OD

CCOC(=O)c1c(C)cc(O)c(C=O)c1O
normalized growth (locus YAL013W, strain DEP1, hits give low values): 0.271 (active)
normalized growth (locus YAL021C, strain ccr4, hits give low values): 0.615 (active)
normalized growth (locus YAL026C, strain drs2, hits give low values): 0.212 (active)
normalized growth (locus YAL030W, strain snc1, hits give low values): 0.725 (active)
normalized growth (locus YBL061C, strain skt5, hits give low values): 0.642 (active)
normalized growth (locus YBR009C, strain hhf1, hits give low values): 0.592 (active)
normalized growth (locus YBR021W, strain FUR4, hits give low values): 0.851
normalized growth (locus YBR023C, strain chs3, hits give low values): 0.619 (active)
normalized growth (locus YBR171W, strain sec66, hits give low values): 0.776 (active)
normalized growth (locus YBR229C, strain ROT2, hits give low values): 0.541 (active)
normalized growth (locus YBR231C, strain swc5, hits give low values): 0.548 (active)
normalized growth (locus YBR279W, strain paf1, hits give low values): 0.66 (active)
normalized growth (locus YCL011C, strain gbp2, hits give low values): 0.616 (active)
normalized growth (locus YCL016C, strain dcc1, hits give low values): 0.714 (active)
normalized growth (locus YCL029C, strain bik1, hits give low values): 0.144 (active)
normalized growth (locus YCL061C, strain MRC1, hits give low values): 0.624 (active)
normalized growth (locus YCL069W, strain vba3, hits give low values): 0.531 (active)
normalized growth (locus YCR088W, strain abp1, hits give low values): 0.832 (active)
normalized growth (locus YDL005C, strain med2, hits give low values): 0.903 (active)
normalized growth (locus YDL035C, strain GPR1, hits give low values): 0.21 (active)
normalized growth (locus YDL040C, strain nat1, hits give low values): 0.86 (active)
normalized growth (locus YDL074C, strain BRE1, hits give low values): 0.156 (active)
normalized growth (locus YDL101C, strain DUN1, hits give low values): 0.16 (active)
normalized growth (locus YDL134C, strain PPH21, hits give low values): 0.249 (active)
normalized growth (locus YDL185W, strain tfp1, hits give low values): 0.0651 (active)
normalized growth (locus YDL192W, strain arf1, hits give low values): 0.202 (active)
normalized growth (locus YDR001C, strain nth1, hits give low values): 0.841 (active)
normalized growth (locus YDR069C, strain doa4, hits give low values): 0.516 (active)
normalized growth (locus YDR101C, strain arx1, hits give low values): 0.181 (active)
normalized growth (locus YDR137W, strain rgp1, hits give low values): 0.202 (active)
normalized growth (locus YDR150W, strain NUM1, hits give low values): 0.436 (active)
normalized growth (locus YDR159W, strain sac3, hits give low values): 0.413 (active)
normalized growth (locus YDR162C, strain NBP2, hits give low values): 0.0543 (active)
normalized growth (locus YDR195W, strain ref2): 0.908
normalized growth (locus YDR297W, strain sur2, hits give low values): 0.609 (active)
normalized growth (locus YDR318W, strain mcm21, hits give low values): 0.142 (active)
normalized growth (locus YDR334W, strain swr1, hits give low values): 0.619 (active)
normalized growth (locus YDR335W, strain msn5, hits give low values): 0.623 (active)
normalized growth (locus YDR388W, hits give low values): 0.213 (active)
normalized growth (locus YDR392W, strain spt3, hits give low values): 0.135 (active)
normalized growth (locus YDR502C, strain sam2, hits give low values): 0.185 (active)
normalized growth (locus YEL003W, strain gim4, hits give low values): 0.582 (active)
normalized growth (locus YEL037C, strain rad23, hits give low values): 0.71 (active)
normalized growth (locus YEL061C, strain CIN8 (second series), hits give low values): 0.643 (active)
normalized growth (locus YEL061C, strain CIN8, hits give low values): 0.153 (active)
normalized growth (locus YER015W, strain faa2, hits give low values): 0.516 (active)
normalized growth (locus YER016W, strain bim1, hits give low values): 0.768 (active)
normalized growth (locus YER110C, hits give low values): 0.295 (active)
normalized growth (locus YER111C, strain swi4, hits give low values): 0.278 (active)
normalized growth (locus YER155C, strain BEM2 (second series), hits give low values): 0.409 (active)
normalized growth (locus YER155C, strain BEM2, hits give low values): 0.178 (active)
normalized growth (locus YER167W, strain BCK2, hits give low values): 0.105 (active)
normalized growth (locus YFR010W, strain ubp6, hits give low values): 0.681 (active)
normalized growth (locus YGL078C, strain dbp3, hits give low values): 0.57 (active)
normalized growth (locus YGL086W, strain mad1, hits give low values): 0.186 (active)
normalized growth (locus YGL167C, strain pmr1, hits give low values): 0.842 (active)
normalized growth (locus YGL173C, strain kem1, hits give low values): 0.27 (active)
normalized growth (locus YGL227W, strain vid30, hits give low values): 0.821 (active)
normalized growth (locus YGL240W, strain doc1, hits give low values): 0.503 (active)
normalized growth (locus YGL248W, strain PDE1, hits give low values): 0.236 (active)
normalized growth (locus YGL253W, strain hxk2, hits give low values): 0.283 (active)
normalized growth (locus YGR078C, strain PAC10, hits give low values): 0.103 (active)
normalized growth (locus YGR135W, strain pre9, hits give low values): 0.119 (active)
normalized growth (locus YGR229C, strain SMI1, hits give low values): 0.0734 (active)
normalized growth (locus YGR252W, strain gcn5, hits give low values): 0.303 (active)
normalized growth (locus YHR013C, strain ard1, hits give low values): 0.506 (active)
normalized growth (locus YHR027C, strain rpn1, hits give low values): 0.405 (active)
normalized growth (locus YHR030C, strain SLT2, hits give low values): 0.064 (active) and 0.117 (active)
normalized growth (locus YHR079C, strain IRE1 (second series), hits give low values): 0.16 (active)
normalized growth (locus YHR079C, strain IRE1, hits give low values): 0.138 (active)
normalized growth (locus YHR094C, strain hxt1, hits give low values): 0.231 (active)
normalized growth (locus YHR129C, strain ARP1, hits give low values): 0.187 (active)
normalized growth (locus YHR142W, strain chs7, hits give low values): 0.345 (active)
normalized growth (locus YHR200W, strain rpn10, hits give low values): 0.484 (active)
normalized growth (locus YIL066C, strain RNR3, hits give low values): 0.167 (active)
normalized growth (locus YIL073C, strain SPO22, hits give low values): 0.211 (active)
normalized growth (locus YIL125W, strain kgd1, hits give low values): 0.471 (active)
normalized growth (locus YIR030C, strain dcg1, hits give low values): 0.196 (active)
normalized growth (locus YJL092W, strain hpr5, hits give low values): 0.756 (active)
normalized growth (locus YJL095W, strain BCK1 (second series), hits give low values): 0.381 (active)
normalized growth (locus YJL095W, strain BCK1, hits give low values): 0.0697 (active) and 0.127 (active)
normalized growth (locus YJL115W, strain asf1, hits give low values): 0.784 (active)
normalized growth (locus YJL129C, strain trk1, hits give low values): 0.613 (active)
normalized growth (locus YJL134W, strain LCB3, hits give low values): 0.535 (active)
normalized growth (locus YJL154C, strain vps35, hits give low values): 0.774 (active)
normalized growth (locus YJL164C, strain tpk1, hits give low values): 0.587 (active)
normalized growth (locus YJL166W, strain qcr8, hits give low values): 0.449 (active)
normalized growth (locus YJL168C, strain set2, hits give low values): 0.534 (active)
normalized growth (locus YJL187C, strain SWE1 (second series), hits give low values): 0.15 (active)
normalized growth (locus YJL187C, strain SWE1, hits give low values): 0.625 (active)
normalized growth (locus YJR043C, strain POL32, hits give low values): 0.209 (active)
normalized growth (locus YJR066W, strain TOR1, hits give low values): 0.091 (active)

From PubChem BioAssay AID1159580 (chemical genetic matrix, 2015)
